CYP2C9 inh: inhibitors of human CYP2C9. actives 20% (n = 96,000). AID 777. P11712. inhibition, % at 5 µM. CYP2C9 Supersomes, luciferin-H conversion, luminescence;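 active = blocking of liver enzyme CYP2C9 beyond about 50% at 5 µM, limit read from the data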
CYP2C19 inhib: blocks human cytochrome P450 2C19; P33261; CYP2C19 Supersomes, luciferin-H EGE luminescence, 30 min; inhibition, % at 5 µM; actives 21% (n = 96,000); AID 778;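 active = CYP2C19 inhibition above a set limit at 5 µM in the primary screen, cut at about 50% in these data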;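 also: plate controls were negative control wells for no effect and 2.5 mM tranylcypromine positive control for full effect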
Target sequence (P33261 whole entry, looked up): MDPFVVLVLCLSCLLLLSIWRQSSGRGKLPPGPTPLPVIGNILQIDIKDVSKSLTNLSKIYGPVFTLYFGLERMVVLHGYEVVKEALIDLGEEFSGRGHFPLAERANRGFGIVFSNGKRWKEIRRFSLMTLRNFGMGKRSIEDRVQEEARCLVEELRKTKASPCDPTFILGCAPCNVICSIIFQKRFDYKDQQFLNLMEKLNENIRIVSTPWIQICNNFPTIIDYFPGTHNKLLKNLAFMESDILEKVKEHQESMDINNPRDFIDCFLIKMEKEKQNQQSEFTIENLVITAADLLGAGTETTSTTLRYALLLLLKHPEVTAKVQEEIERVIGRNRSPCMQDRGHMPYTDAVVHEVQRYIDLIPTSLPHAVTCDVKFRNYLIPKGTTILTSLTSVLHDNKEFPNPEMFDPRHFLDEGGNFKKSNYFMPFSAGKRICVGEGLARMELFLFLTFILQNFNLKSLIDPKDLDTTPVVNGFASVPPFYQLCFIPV
CYP2C19 act: cytochrome P450 2C19 (human) activation; P33261; recombinant CYP2C19, luciferin-H EGE luminescence; hits give high values; 0 = fully inhibited enzyme, 1 = untreated enzyme; activation factor at 5 µM; 96,000 tested, under 10 active; AID 1025;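 active = activation factor of at least 2 at 5 µM in the primary screen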;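 also: 0 = wells with 2.5 mM tranylcypromine and 1 = vehicle-only wells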
CYP2C9 act: increases human cytochrome P450 2C9 activity; recombinant CYP2C9, luciferin-H conversion, luminescence; hits give high values; factor 1 = untreated enzyme, 0 = blocked; actives 1.4% (n = 96,000); AID 1024; activation factor at 5 µM;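 active = activation factor of 2 or more for CYP2C9 at a 5 µM dose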;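 also: 0 = sulfaphenazole-blocked wells and 1 = vehicle-only wells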
PTK2B oligo ant: blocks oligomerization of human Pyk2 in cells; Q14289; Q293 cells, Pyk2 FERM NanoBiT luminescence; hits give low values; z-score (the deposit names both 25 µM and 10 µM); actives 0.83% (n = 99,000); AID 1347419;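 active = Z-score of -3 or lower, scaled per plate to the spread of control and sample wells; inactive = z-score above -3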;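 also: negative z-score means lost luminescence so less FERM oligomerization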
Numbers without * were called inactive; · = not tested or not shown. This is a sample that favours compounds with a hit; in the whole collection about 28% have one here.

SMILES	CYP2C9 inh	CYP2C19 inhib	CYP2C19 act	CYP2C9 act	PTK2B oligo ant
COc1ccc(/C=N\NC(=O)COc2ccc(C(C)(C)C)cc2)cc1Cn1nc(C)cc1C	95*	53*	0.5	0.1	1.3
CCOC(=O)N1CCN(C(=O)C(NC(=O)c2ccc(CC)cc2)C(C)C)CC1 (stereo not drawn)	-7	-16	1.2	1.1	0.01
CCOC(=O)c1cc(CC)sc1NC(=O)c1cc(OC)c(OC)c(OC)c1	62*	14	0.9	0.4	-2.1
CC(=O)C(=[N+]=[N-])C(=O)NCc1ccccc1	-5	23	0.8	1.1	0.25
CCOc1ccc(NC(=S)N(Cc2ccc(N(C)C)cc2)Cc2ccco2)cc1	63*	50	0.5	0.4	-0.68
COc1ccc(Nc2nc(Nc3ccc(OC)cc3)nc(-n3[nH]c(=O)c(C)c3C)n2)cc1	18	11	0.9	0.8	-1.2
O=C(O)CN1CCN(Cc2ccc(F)cc2Cl)C1=O	·	·	·	·	0.78
O=C(CCN1c2ccccc2Sc2ccccc21)OCC(=O)N1CCN(C(=O)c2ccco2)CC1	50	19	0.8	0.5	2
COc1ccc(Cc2nn3c(-c4cc(OC)c(OC)c(OC)c4)nnc3s2)cc1	75*	69*	0.3	0.3	-0.27
O=C(CN1CCCCCC1)NCCc1ccc(F)cc1	15	66*	0.3	0.8	-0.27
CCOc1ccc(N(CC(=O)Nc2ccc(OC)cc2)S(C)(=O)=O)cc1	20	11	0.9	0.8	-0.1
COc1ccc(CNC(=O)c2csc(Cc3ccccc3)n2)cc1	59*	88*	0.1	0.4	-2
Cc1cc(N/C=C/C(=O)c2cccc3ccccc23)no1	-33	57*	0.4	1.3	-0.26
O=C(CCCN1C(=O)CSc2ncccc21)N1CCN(Cc2ccccc2)CC1	19	18	0.8	0.8	·
O=C(COC(=O)C1CCC1)NCc1ccccc1Cl	30	88*	0.1	0.7	0.38
CCOC(=O)CSC1=C(C#N)C(c2ccc(OC)cc2)C2=C(CC(C)(C)CC2=O)N1 (stereo not drawn)	63*	72*	0.3	0.4	-2.2
O=C(Nc1nnc(CC(c2ccccc2)c2ccccc2)s1)c1ccco1	22	12	0.9	0.8	0.49
CC(C)CN(C(=O)COC(=O)c1cc2c(s1)CCC2)C1CCS(=O)(=O)C1 (stereo not drawn)	10	-4	1	0.9	0.26
Cc1ccc(CSc2nnc(C(F)(F)F)n2Cc2ccc(F)cc2)cc1	69*	42	0.6	0.3	-0.4
O=C(NC(=S)N(CCCCO)C1CCCCC1)c1sc2ccccc2c1Cl	54*	36	0.6	0.5	0.35
COc1cccc(-n2cnnn2)c1	-11	-8	1.1	1.1	0.82
Cc1nc(Oc2cccc(Cl)c2)c2oc3ccccc3c2n1	3	-4	1	1	-0.27
O=C1CC(c2ccco2)CC(O)=C1C=Nc1ccc(Br)cc1 (stereo not drawn)	40	22	0.8	0.6	0.04
CCN(CC)c1ccc(CNC23CN4CN(CN(C4)C2)C3)cc1	30	32	0.7	0.7	-0.84
Cc1ccc(S(=O)(=O)N2CCN(C3CC(=O)N(Cc4ccccc4)C3=O)CC2)cc1C (stereo not drawn)	-58	60*	0.4	1.6	-0.13
SMILES	CYP2C9 inh	CYP2C19 inhib	CYP2C19 act	CYP2C9 act	PTK2B oligo ant
COc1ccccc1NC(=O)COc1ccccc1	-59	46	0.5	1.6	-0.04
CCc1nnc(NC(=O)CSc2ncc(-c3ccccc3)[nH]2)s1	66*	25	0.7	0.3	0.1
CC(C)n1nnnc1-c1cc(Cl)cc(Cl)c1	3	4	1	1	0.21
CCOC(=O)c1c(C)[nH]c(C(=O)C(C)OC(=O)c2cccc(OCc3c(C)noc3C)c2)c1C (stereo not drawn)	90*	79*	0.2	0.1	-0.71
Cc1cc(=O)oc(C)c1C(=O)NCC1COc2ccccc2O1 (stereo not drawn)	55*	17	0.8	0.5	-0.21
CCCn1nnnc1-c1cc(Cl)cc(Cl)c1	-6	15	0.8	1.1	0.57
Cc1ccccc1NC(=O)CC1SC(=NC2CCCCC2)NC1=O (stereo not drawn)	67*	1	1	0.3	0.37
CCOC(=O)C1CCN(Cc2nc3ccccc3c(=O)n2-c2ccc(OCC)cc2)CC1	54*	18	0.8	0.5	-0.41
O=C(Nc1cccc(F)c1)C1CCN(C(=O)c2ccccc2Cl)CC1	44	45	0.5	0.6	0.34
CCn1c(O)c(N=NC(=O)CNC(=O)/C=C/c2ccco2)c2ccccc21	65*	50*	0.5	0.4	0.17
COc1ccccc1C(=O)N1CCC(C(=O)c2ccc(F)cc2)CC1	-71	44	0.6	1.7	-0.48
O=C(Nc1ccc(N2CCCCC2)c(Cl)c1)c1ccc2c(c1)OCCO2	68*	30	0.7	0.3	-1.7
CCOC(=O)/C(C(N)=NCCO)=C(/O)c1ccccc1	-6	7	0.9	1.1	-0.29
CC(=O)Nc1ccc(S(=O)(=O)N2CCN(Cc3cccnc3)CC2)cc1	-2	29	0.7	1	0.25
COc1c2c(nc3occc13)C(CCC(C)(C)O)(OC)C(O)CC2 (stereo not drawn)	54*	56*	0.4	0.5	-0.43
CCNc1ccc(C(=O)OCC)cc1NC(=O)c1cccc(N(C)C)c1	50*	28	0.7	0.5	-0.47
COc1cc(C2C(C(=O)c3ccc(C)o3)=C(O)C(=O)N2c2cc(C)on2)cc(Br)c1O (stereo not drawn)	66*	-4	1	0.3	1.8
Cc1cc(-c2ccccc2)nc(N(C)NC(=O)c2c(F)cccc2F)c1S(C)(=O)=O	69*	51*	0.5	0.3	0.09
c1ccc2c(c1)CCCN2Cc1nnnn1CC1CCCO1 (stereo not drawn)	8	45	0.6	0.9	0.72
COc1ccc(-n2nnnc2SCC(=O)N2C(C)CCCC2C)c(OC)c1 (stereo not drawn)	-87	75*	0.2	1.9	1.2
ON1C(c2ccccc2)CC2(O)c3nonc3CCC12 (stereo not drawn)	8	21	0.8	0.9	0.35
Cc1ccc(S(=O)(=O)N(CCC#N)CCN2CCCC2)cc1	8	13	0.9	0.9	0.94
COc1ccc(NC(=O)CN2CCN(CC(=O)Nc3ccc(OC)c(OC)c3)CC2)cc1	-8	11	0.9	1.1	0.29
Cc1ccc(N(CC(=O)Nc2cc(Cl)ccc2Oc2ccccc2)S(C)(=O)=O)cc1C	98*	99*	0	0	-2.5
CC(=O)OC1=C(C#N)Cn2ccc3cccc1c32	-14	11	0.9	1.1	·
O=C(NCCNC1CCN(Cc2ccccc2)CC1)c1cccs1	7	-2	1	0.9	·
O=C(c1ccccc1)N1CCN(CC2CC=CCC2)CC1 (stereo not drawn)	78*	57*	0.4	0.2	-0.07
